Compound activity: PubChem, National Center for Advancing Translational Sciences (NCATS)
The list is not random: actives were taken first. Their share in the collection is about 12%.
BAZ2B block – qHTS Assay for Inhibitors of BAZ2B; Potency, µM (doses to about 114 µM), without a hit: top-dose activity change, negative = inhibition, hits mostly inhibitors; 4.4% of 360,000 active; AlphaScreen BAZ2B-H3K14Ac peptide displacement; Bromodomain adjacent to zinc finger domain protein 2B (Homo sapiens), Q9UIF8; AID 504333, 2011; also: potency is read from the fitted curve at half-maximal effect; % is scaled to controls: 0 for no effect and ±100 for the full control effect; nearly all actives have a fitted effect of over 60% in size
Target sequence (Q9UIF8 whole entry, looked up, the tested form may be a part): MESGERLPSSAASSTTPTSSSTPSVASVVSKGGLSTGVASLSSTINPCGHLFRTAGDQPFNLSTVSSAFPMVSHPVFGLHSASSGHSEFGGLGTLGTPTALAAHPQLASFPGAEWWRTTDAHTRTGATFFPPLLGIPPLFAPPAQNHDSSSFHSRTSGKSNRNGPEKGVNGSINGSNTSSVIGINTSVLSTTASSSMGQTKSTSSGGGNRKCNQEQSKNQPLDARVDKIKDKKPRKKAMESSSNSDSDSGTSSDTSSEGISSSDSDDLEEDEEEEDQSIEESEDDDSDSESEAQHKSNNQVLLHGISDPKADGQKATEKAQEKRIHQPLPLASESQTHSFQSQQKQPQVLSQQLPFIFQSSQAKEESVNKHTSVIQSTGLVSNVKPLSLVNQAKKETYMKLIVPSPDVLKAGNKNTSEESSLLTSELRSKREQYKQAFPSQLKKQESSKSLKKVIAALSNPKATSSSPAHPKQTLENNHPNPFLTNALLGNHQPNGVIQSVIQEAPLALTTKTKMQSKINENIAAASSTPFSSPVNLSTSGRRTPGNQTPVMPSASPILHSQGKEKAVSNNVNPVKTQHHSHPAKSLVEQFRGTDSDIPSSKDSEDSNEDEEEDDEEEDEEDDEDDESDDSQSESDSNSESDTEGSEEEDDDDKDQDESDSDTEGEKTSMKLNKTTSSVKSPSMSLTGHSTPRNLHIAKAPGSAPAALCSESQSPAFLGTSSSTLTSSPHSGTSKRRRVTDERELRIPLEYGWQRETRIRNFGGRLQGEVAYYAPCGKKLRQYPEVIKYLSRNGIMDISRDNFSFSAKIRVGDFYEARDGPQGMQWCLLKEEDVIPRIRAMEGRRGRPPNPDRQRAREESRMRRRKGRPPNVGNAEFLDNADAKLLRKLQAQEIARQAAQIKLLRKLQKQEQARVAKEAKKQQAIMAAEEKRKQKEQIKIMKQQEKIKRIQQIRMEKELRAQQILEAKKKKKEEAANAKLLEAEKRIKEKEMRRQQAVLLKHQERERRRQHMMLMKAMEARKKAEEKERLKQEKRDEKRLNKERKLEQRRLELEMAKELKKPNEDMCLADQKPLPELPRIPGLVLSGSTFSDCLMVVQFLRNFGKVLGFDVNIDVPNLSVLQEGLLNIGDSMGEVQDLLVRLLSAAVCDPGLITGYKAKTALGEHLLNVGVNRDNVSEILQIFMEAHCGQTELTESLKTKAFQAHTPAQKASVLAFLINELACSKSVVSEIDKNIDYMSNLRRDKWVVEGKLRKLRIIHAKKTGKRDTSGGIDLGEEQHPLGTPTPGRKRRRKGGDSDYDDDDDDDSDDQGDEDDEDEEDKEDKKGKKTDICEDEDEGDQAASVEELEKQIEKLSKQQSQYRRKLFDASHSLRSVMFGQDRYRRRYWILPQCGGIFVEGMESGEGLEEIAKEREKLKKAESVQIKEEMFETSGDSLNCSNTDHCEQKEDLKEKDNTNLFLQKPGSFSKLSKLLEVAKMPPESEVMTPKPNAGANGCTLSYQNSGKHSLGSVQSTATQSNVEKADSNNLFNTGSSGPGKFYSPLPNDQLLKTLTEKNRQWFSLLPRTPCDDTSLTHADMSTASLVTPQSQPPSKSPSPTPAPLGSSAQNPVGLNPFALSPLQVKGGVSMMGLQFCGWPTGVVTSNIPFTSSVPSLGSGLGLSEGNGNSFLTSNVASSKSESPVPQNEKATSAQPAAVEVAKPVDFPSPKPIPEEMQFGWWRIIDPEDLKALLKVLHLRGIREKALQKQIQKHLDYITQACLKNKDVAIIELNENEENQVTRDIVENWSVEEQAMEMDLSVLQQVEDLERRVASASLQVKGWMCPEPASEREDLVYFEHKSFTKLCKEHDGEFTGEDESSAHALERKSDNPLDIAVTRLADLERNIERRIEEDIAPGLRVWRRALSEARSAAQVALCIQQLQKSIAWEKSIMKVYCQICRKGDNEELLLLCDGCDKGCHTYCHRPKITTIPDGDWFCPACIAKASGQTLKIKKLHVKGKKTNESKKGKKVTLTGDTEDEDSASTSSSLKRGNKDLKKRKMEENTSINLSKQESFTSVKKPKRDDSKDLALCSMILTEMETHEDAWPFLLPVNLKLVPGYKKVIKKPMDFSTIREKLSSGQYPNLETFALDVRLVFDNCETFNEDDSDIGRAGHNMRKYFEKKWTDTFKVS
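In this displacement format the biotinylated H3(5-23) peptide acetylated at Lys14 serves as ligand at 50 nM, with BAZ2B at 50 nM in PBS pH 7.4 containing 0.01% Tween-20. Donor and acceptor beads are 10 ug/mL final.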
PI5P4K alpha inh – qHTS for Inhibitors of phosphatidylinositol 5-phosphate 4-kinase (PI5P4K); max response, %; PI5P4Kalpha enzyme, ADP-Glo luminescence, 60 min; hits give low values; Phosphatidylinositol 5-phosphate 4-kinase type-2 alpha (Homo sapiens), P48426; 1.2% of 330,000 active; active = max response of -50% or lower; inconclusive = between -30% and -50%; inactive = -30% or higher; also: value at the top dose of about 77 µM; % is scaled to controls: 0 for no effect and ±100 for the full control effect
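Controls without substrate or without enzyme flank wells where PI5P4Kalpha converts substrate using 5 microM ATP (final). Incubation lasts 60 minutes at room temperature; ADP formed is read by ADP-Glo luminescence.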
JMJD2A Tudor inh – qHTS Assay for Inhibitors of JMJD2A-Tudor Domain; Lysine-specific demethylase 4A (Homo sapiens), O75164; AlphaScreen JMJD2A-Tudor / H3K4me3 peptide binding; Potency, µM (series often up to 114 µM), for the others: at the highest dose activity change, negative = inhibition, usual class: inhibitors; 4.4% of 390,000 active; AID 504339, 2011; also: potency is read from the fitted curve at half-maximal effect; % is scaled to controls: 0 for no effect and ±100 for the full control effect; nearly all actives have a fitted effect of over 50% in size
G9a block – qHTS Assay for Inhibitors of Histone Lysine Methyltransferase G9a; G9a H3K9 monomethylation, AlphaScreen, 2 h; Histone-lysine N-methyltransferase EHMT2 (Homo sapiens), Q96KQ7; Potency, µM (top dose mostly 102 µM), for inactives: at the top dose activity, negative = inhibition, actives largely listed as inhibitors; 8.8% of 350,000 active; also: potency is read from the fitted curve at half-maximal effect; % is scaled to controls: 0 for no effect and ±100 for the full control effect; nearly all actives have a fitted effect of over 75% in size
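Using a bead-based AlphaScreen, monomethylated H3K9 product from 2 h room-temperature reactions (G9a 20 nM, peptide 500 nM, SAM 20 uM) was detected with 0.5 ug/mL rabbit anti-H3K9me1 antibody.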
HP1b binding inh – HTS for Inhibitors of HP1-beta Chromodomain Interactions with Methylated Histone Tails | Chromobox protein homolog 1 (Homo sapiens), P83916 | AlphaScreen HP1-beta / biotin-H3K9me3 peptide binding | Potency, µM (doses to about 114 µM), for the others: top-dose activity change, negative = inhibition, usual class: inhibitors | 0.56% of 390,000 active | AID 540317, 2011; also: potency is read from the fitted curve at half-maximal effect; nearly all actives have a fitted effect of over 70% in size
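AlphaScreen: HP1-beta (50 nM) preformed 30 min with biotin-H3(1-18)K9me3 peptide (50 nM) in PBS pH 7.4, 0.01% Tween-20. Compound added for 30 min at RT, then streptavidin donor/nickel chelate acceptor beads (10 ug/mL) for 30 min.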
PLK1 PBD block – qHTS for Inhibitors of PLK1-PDB (polo-like kinase 1 - polo-box domain): Primary Screen; 2.8% of 360,000 active; Potency, µM, for the others: max response, negative = inhibition, actives largely listed as inhibitors; Plk1 PBD binding of FITC phosphopeptide, fluorescence polarization; also: potency is read from the fitted curve at half-maximal effect; series mostly up to about 57 µM; % is scaled to controls: 0 for no effect and ±100 for the full control effect; nearly all actives have a fitted effect of over 65% in size
TbPYK inh – qHTS of Trypanosoma Brucei Inhibitors: Confirmatory Assay for Cherry-picked Compounds; shares compounds with PLK1 PBD block; recombinant TbPYK, Kinase-Glo ATP luminescence; Potency, µM (titrated, usually from 76.9 µM), for the others: at the highest dose activity change, negative = inhibition, actives largely listed as inhibitors; 67% of 890 active; also: potency is read from the fitted curve at half-maximal effect; % is scaled to controls: 0 for no effect and ±100 for the full control effect; nearly all actives have a fitted effect of over 70% in size
TbPYK orthogonal – qHTS of Trypanosoma Brucei Inhibitors: Orthogonal Assay for Cherry-picked Compounds; shares compounds with PLK1 PBD block; recombinant TbPYK, ADP-Glo luminescence, 60 min; Potency, µM (doses to about 76.9 µM), inactives show at the top dose activity change, negative = inhibition, most hits filed as inhibitors; 62% of 890 active; AID 720584, 2013; also: potency is read from the fitted curve at half-maximal effect; % is scaled to controls: 0 for no effect and ±100 for the full control effect; nearly all actives have a fitted effect of over 75% in size
* marks the source's active call; other numbers are inactive results; u = inconclusive; x = no result given; [ ] = another dose, or the depositor's remark. Unless noted, calls follow the shape of the dose curve; as a rule, active = well fitted curve in the direction sought with a large enough effect; inconclusive = small, poorly fitted or top-dose-only effect, or another doubt; inactive = no such curve, though single readings can be large; an effect the other way counts as inactive or inconclusive.

SMILES	BAZ2B block	PI5P4K alpha inh	JMJD2A Tudor inh	G9a block	HP1b binding inh	PLK1 PBD block	TbPYK inh	TbPYK orthogonal
O=C1NC(=S)NC(=O)C1C/C=C/c1ccccc1	1.4%	x	79.4µM*	7.94µM*	-21.9%	10.6µM*	8.91µM*	11.2µM*
O=C1C(Cl)=CC(=Nc2ccc(O)cc2)C=C1Cl	31.6µM*	-98.1*	44.7µM*	u	14.1µM*	26.7µM*	15.8µM*	u
COC(=O)C1=C(c2c(C)noc2C)C[C@@H]2CC[C@H]1N2C(=O)NCc1ccco1	3.7%	-0.5	-24.8%	-7.7%[2.33 µM]	32.9%	-1.3%	x	x
Cn1c(O)c(/C=C2\C=c3ccccc3=NC2=O)c(=O)n(C)c1=O	1.6%	-8.1	3.6%	39.8µM*	44.5%	u	u	15.7%
C=C1[C@H]2C[C@H]3[C@H]4N5C[C@]6(C)CCC[C@]47[C@H]([C@H]2O)[C@]3(C[C@]5(O)[C@H]67)[C@@H]1O	x	-1.4	-13.6%	x	17.1%	-13.1%	x	x
O=C1NC(=O)N(c2ccc3c(c2)OCO3)C(=O)/C1=C\c1ccc(-c2ccccc2C(=O)O)o1	79.4µM*	-51.8*	31.6µM*	10µM*	u	2.99µM*	12.6µM*	u
O=C1NC(=O)N(c2cccc(Cl)c2)C(=O)/C1=C\c1ccc(Sc2nc3ccccc3[nH]2)o1	35.5µM*	-74.4*	35.5µM*	3.16µM*	u	2.67µM*	15.8µM*	15.8µM*
O=C(CF)NC(Nc1cccc2cccnc12)C(Cl)(Cl)Cl (centres undefined)	-1.5%	-7.3	-1.6%	-46.5%	17.2%	1.1%	x	x
Cc1ccc(-n2c(O)c(/C=N/N3CCOCC3)c(=O)[nH]c2=S)cc1	u	-11.6	u	u	20.6%	-7.7%	x	x
O=C1NC(=O)N(Cc2ccc(F)cc2)C(=O)/C1=C\c1ccc([N+](=O)[O-])s1	35.5µM*	-78.6*	20µM*	6.31µM*	u	2.67µM*	14.1µM*	15.8µM*
CCN(CC)c1ccc(/C=C2\C(=O)NC(=S)N(c3ccc(OC)cc3OC)C2=O)o1	x	6.7	-25.7%	x	-15.1%	121.3%	x	x
O=C1NC(=O)N(c2ccccc2F)C(=O)/C1=C/c1ccc(Sc2nc3ccccc3[nH]2)o1	31.6µM*	-85.8*	22.4µM*	6.31µM*	u	u	14.1µM*	15.8µM*
NCC#Cc1ccccc1	x	x	x	31.0%[12.7 µM]	x	x	x	x
O=C1NC(=S)NC(=O)C1=Cc1cccn1-c1ccc(O)cc1	-28.1%	-83.7*	25.1µM*	7.08µM*	u	2.38µM*	7.08µM*	15.8µM*
CC1CC(OP(O)(=S)c2ccc(N(C)C)cc2NC(=O)c2cccs2)CC(C)(C)C1 (centres undefined)	50.1µM*	-18.3	56.2µM*	3.98µM*	u	5.97µM*	28.2µM*	28.2µM*
CCC(c1nnnn1-c1ccc(OC)cc1)N1CCC(n2c(=O)[nH]c3ccccc32)CC1 (centres undefined)	x	0.3	x	x	x	-1.2%	x	x
O=c1[nH]c2ccccc2n1C1CCN(Cc2ccc(-c3nc4ccc(F)cc4nc3-c3ccccc3)cc2)CC1	x	0.6	x	x	x	-8.0%	x	x
O=C1NC(=O)N(c2ccc(Cl)cc2)C(=O)/C1=C/c1coc2ccc(O)cc2c1=O	-29.6%	-58.4*	100µM*	15.8µM*	-1.3%	7.52µM*	u	u
O=C1NC(=O)N(c2ccccc2)C(=O)/C1=C/c1coc2ccc(O)cc2c1=O	u	-66.0*	u	-114.4%[59 µM]	12.2%	11.9µM*	22.4µM*	u
Cc1ccc(OCCOc2cccc(C=C3C(=O)NC(=O)NC3=O)c2)cc1	u	-77.5*	u	u	15.0%	2.67µM*	u	u
CN(C)c1ccc(/C=C/c2cc[n+](C)c3ccccc23)cc1	79.4µM*	-25.8	22.4µM*	u	44.7µM*	-3.7%	u	2.0%
Cc1ccc(/C=C2\C(=O)NC(=S)N(c3ccc(F)cc3)C2=O)o1	56.2µM*	-58.8*	50.1µM*	3.98µM*	-17.5%	3.77µM*	15.8µM*	20µM*
CC1CN(C(=O)c2ccc(S(=O)(=O)Nc3ccccc3F)cc2)CC(C)O1 (centres undefined)	-2.1%	-9.2	-7.9%	-4.7%	45.9%	5.6%	x	x
COc1cc(C=C2C(=O)NC(=O)NC2=O)ccc1OCc1ccc([N+](=O)[O-])cc1	x	u	35.5µM*	25.1µM*	21.1%	6.7µM*	12.6µM*	28.2µM*
CCC1(c2ccccc2)C(=O)NC(=O)N(C(=O)c2ccccc2)C1=O (centres undefined)	x	x	x	-1.2%[12.7 µM]	x	x	x	x
SMILES	BAZ2B block	PI5P4K alpha inh	JMJD2A Tudor inh	G9a block	HP1b binding inh	PLK1 PBD block	TbPYK inh	TbPYK orthogonal
COc1ccc(CN2C(=O)NC(=O)/C(=C/c3ccc([N+](=O)[O-])s3)C2=O)cc1	25.1µM*	-74.6*	22.4µM*	8.91µM*	28.2µM*	1.89µM*	17.8µM*	31.6µM*
COc1cc2[nH]c(=O)n(-c3ccccc3)c(=O)c2cc1OC	2.3%	0.6	-21.2%	12.9%[59 µM]	59.3%	-13.5%	x	x
CC[n+]1c(/C=C/C=C/c2ccc(N(C)C)cc2)sc2ccccc21	35.5µM*	u	50.1µM*	39.8µM*	u	-0.3%	31.6µM*	9.8%
COc1ccc(S(=O)(=O)N(C)C[C@H]2OCCCC[C@@H](C)Oc3ccc(N(C)C)cc3C(=O)N([C@H](C)CO)C[C@@H]2C)cc1	x	-5.0	x	x	x	-13.4%	2.51µM*	6.31µM*
COC(=O)[C@@H](Cc1ccccc1)N(Cc1ccccc1)S(=O)(=O)N(Cc1ccccc1)[C@H](Cc1ccccc1)C(=O)OC	x	0.0	-5.8%	x	39.7%	-1.9%	x	x
CC(Cc1ccccc1)N1C(=O)c2ccccc2C1=O (centres undefined)	36.1%	5.9	33.9%	-4.8%	85.9%	3.2%	x	x
COc1ccccc1NS(=O)(=O)c1cc(NC(=O)c2ccc(Cl)nc2)ccc1N1CCCC1	x	u	56.2µM*	x	u	4.74µM*	4.47µM*	6.31µM*
